Measured values taken from PubChem BioAssay (EPA / NIEHS).
Results filed as inconclusive are left out. Activity calls are given as the source filed them. How the source made its calls: active means hit-call score of the fitted dose curve at least 0.9, where 1 is the maximum; inconclusive means response in the unintended direction; inactive means score below 0.9.

These compounds were tested against rat Serotonin, 5-Hydroxytryptamine Receptor (5HT), Non-Selective Binding, Htr1a (gene 24473) (UniProt P19327) (assay: NVS_GPCR_r5HT_NonSelective: NovaScreen (NVS) G Protein-Coupled Receptor Assay for rat Serotonin, 5-Hydroxytryptamine Receptor (5HT), Non-Selective Binding (AID 2283295)).
Method: (§1) NVS_GPCR_r5HT_NonSelective is a biochemical, single-readout assay that uses extracted gene-proteins from Rat cortical membranes in a tissue-based cell-free assay. Measurements were taken 1 hour after chemical dosing in a 48-well plate.NVS_GPCR_r5HT_NonSelective is one of one assay component(s) measured or calculated from the NVS_GPCR_r5HT_NonSelective assay. It is designed to make measurements of radioligand binding, a form of binding reporter, as detected with scintillation counting signals by Filter-based radiodetection technology.Data from the assay component NVS_GPCR_r5HT_NonSelective was analyzed into 1 assay endpoint. This assay endpoint, NVS_GPCR_r5HT_NonSelective, was analyzed in the positive analysis fitting direction relative to DMSO as the negative control and baseline of activity. Using a type of binding reporter, loss-of-signal activity can be used to understand changes in the binding as they relate to the gene Htr1a. Furthermore, this assay endpoint can be referred to as a primary readout, because the performed assay has only produced 1 assay endpoint. To generalize the intended target to other relatable targets, this assay endpoint is annotated to the gpcr intended target family, where the subfamily is rhodopsin-like receptor.
(§2) Binding assays used specific radioligands (tritiated, iodinated) with non-radioactive competitive displacement ligands in agonist or antagonist protocols (as indicated) and various reference compounds and inhibitors to titrate specific binding to receptors and transporters. Most enzyme assays (CYPs, kinases, phosphatases, proteases, HDACs) used recombinant protein and specific substrates (fluorescence mostly, some colorimetric and radioactive) and inhibitors, followed by a biochemical separation of substrate and product. All assays for the biochemical HTS were initially run in duplicate at a single concentration (10 uM for CYP450 assays and 25 uM for all others). […] Each assay was run with positive and negative controls, and concurrent controls on every plate. The follow-up (secondary) screen tested active chemical-pairs in concentration series, as well as a few additional assays not tested in the primary screen, some selected negative inactives, and several cases re-run in the concentration series for confirmatory purposes.

Chain of rat Serotonin, 5-Hydroxytryptamine Receptor (5HT), Non-Selective Binding, Htr1a (gene 24473) (P19327 whole entry, looked up): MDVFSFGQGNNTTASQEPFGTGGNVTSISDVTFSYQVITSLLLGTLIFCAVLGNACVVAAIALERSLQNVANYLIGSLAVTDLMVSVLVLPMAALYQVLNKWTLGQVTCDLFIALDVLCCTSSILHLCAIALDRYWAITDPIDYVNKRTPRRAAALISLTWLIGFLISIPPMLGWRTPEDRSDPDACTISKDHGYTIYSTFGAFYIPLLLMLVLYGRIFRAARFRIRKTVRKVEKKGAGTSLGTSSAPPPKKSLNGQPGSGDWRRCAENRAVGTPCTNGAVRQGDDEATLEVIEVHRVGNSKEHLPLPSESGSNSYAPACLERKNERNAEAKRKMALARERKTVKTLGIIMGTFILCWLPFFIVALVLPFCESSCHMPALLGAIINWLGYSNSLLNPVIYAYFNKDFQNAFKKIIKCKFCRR

Row | SMILES | outcome | AC50
1 | CC(=O)C(C)=CC1C(C)=CCCC1(C)C (stereo not drawn) | inactive | 
2 | CC1=C(/C=C/C(C)=C/C=C/C(C)=C/CO)C(C)(C)CCC1 | inactive | 
3 | CN1CCN(Cc2cc(-c3ccc4[nH]c(=O)oc4c3)co2)[C@@H](c2ccc(F)cc2)C1 |  | 0.0493 µM (active)
4 | O=C(N[C@@H](Cc1ccccc1)[C@@H](O)C(=O)N1C[C@@H](O)[C@@H](O)C1)c1cc2cc(Cl)ccc2[nH]1 | inactive | 
5 | CCCCC(CC)COC(=O)CC(C(=O)OCC(CC)CCCC)S(=O)(=O)O (stereo not drawn) |  | 25 µM (active)
6 | CCc1c(C(=O)NN2CCCCC2)nn(-c2ccc(Cl)cc2Cl)c1-c1ccc(Br)cc1 |  | 12 µM (active)
7 | NC(=O)Cn1c(=O)cc(CCN2CCN(c3nccc4sccc34)CC2)c2ccc(F)cc21 |  | 0.0315 µM (active)

These compounds were tested against rat Adrenergic, Alpha 1A Receptor (Adra1A), Adra1a (gene 29412) (UniProt P43140) (assay: NVS_GPCR_rAdra1A: NovaScreen (NVS) G Protein-Coupled Receptor Assay for rat Adrenergic, Alpha 1A Receptor (Adra1A) (AID 2283296)).
Method: as §1, with “NVS_GPCR_rAdra1A” for “NVS_GPCR_r5HT_NonSelective”, “membranes (pretreated with chlorethyl clonidine-CEC)” for “membranes”, “plate.NVS_GPCR_rAdra1A” for “plate.NVS_GPCR_r5HT_NonSelective”, “NVS_GPCR_rAdra1A,” for “NVS_GPCR_r5HT_NonSelective,”, “Adra1a.” for “Htr1a.”
as §2, with “The follow-up (secondary) screen tested active chemical-pairs in concentration series, as well as a few additional assays not tested in the primary screen, some selected negative inactives, and several cases re-run in the concentration series for confirmatory purposes.” left out

Chain of rat Adrenergic, Alpha 1A Receptor (Adra1A), Adra1a (gene 29412) (P43140 whole entry, looked up): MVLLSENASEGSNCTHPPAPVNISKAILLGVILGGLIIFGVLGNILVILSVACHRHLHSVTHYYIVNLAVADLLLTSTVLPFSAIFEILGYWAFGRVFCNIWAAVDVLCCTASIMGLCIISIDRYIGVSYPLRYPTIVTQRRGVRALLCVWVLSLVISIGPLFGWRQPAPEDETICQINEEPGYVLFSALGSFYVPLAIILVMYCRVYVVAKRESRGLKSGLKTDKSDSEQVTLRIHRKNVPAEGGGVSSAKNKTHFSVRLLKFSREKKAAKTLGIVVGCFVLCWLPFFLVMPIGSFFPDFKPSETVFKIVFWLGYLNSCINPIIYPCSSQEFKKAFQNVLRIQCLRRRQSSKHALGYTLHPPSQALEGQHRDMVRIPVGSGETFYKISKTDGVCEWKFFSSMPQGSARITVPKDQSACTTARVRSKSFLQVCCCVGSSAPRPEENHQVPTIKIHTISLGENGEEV

Row | SMILES | AC50 | outcome
8 | CN1CCN(Cc2cc(-c3ccc4[nH]c(=O)oc4c3)co2)[C@@H](c2ccc(F)cc2)C1 | 10.3 µM (active) | 
9 | NC(=O)Cn1c(=O)cc(CCN2CCN(c3nccc4sccc34)CC2)c2ccc(F)cc21 | 0.258 µM (active) | 
10 | CCOC(=O)CCC(=O)OCC |  | inactive

These compounds were tested on rat Adrenergic, Alpha 1B Receptor (Adra1B), gene 24173 (assay: NVS_GPCR_rAdra1B: NovaScreen (NVS) G Protein-Coupled Receptor Assay for rat Adrenergic, Alpha 1B Receptor (Adra1B) (AID 2283297)).
Method: as §1, with “NVS_GPCR_rAdra1B” for “NVS_GPCR_r5HT_NonSelective”, “liver” for “cortical”, “plate.NVS_GPCR_rAdra1B” for “plate.NVS_GPCR_r5HT_NonSelective”, “NVS_GPCR_rAdra1B,” for “NVS_GPCR_r5HT_NonSelective,”, “Adra1b.” for “Htr1a.”
as §2

Row | SMILES | outcome | AC50
11 | Oc1ccc2c(c1)OC[C@@H](N1CCC(O)(c3ccc(F)cc3)CC1)[C@H]2O | inactive | 
12 | CN1CCN(Cc2cc(-c3ccc4[nH]c(=O)oc4c3)co2)[C@@H](c2ccc(F)cc2)C1 |  | 22 µM (active)
13 | CCCCC(CC)COC(=O)CC(C(=O)OCC(CC)CCCC)S(=O)(=O)O (stereo not drawn) |  | 29.2 µM (active)
14 | COc1cc(S(=O)(=O)O)c(C)cc1N=Nc1c(O)ccc2cc(S(=O)(=O)O)ccc12 | inactive | 
15 | NC(=O)Cn1c(=O)cc(CCN2CCN(c3nccc4sccc34)CC2)c2ccc(F)cc21 |  | 0.595 µM (active)

Each compound was assayed against rat Adrenergic Receptor, Beta (Adrb), Non-selective Binding, Adrb1 (gene 24925) (UniProt P18090) (assay: NVS_GPCR_rAdrb_NonSelective: NovaScreen (NVS) G Protein-Coupled Receptor Assay for rat Adrenergic Receptor, Beta (Adrb), Non-selective Binding (AID 2283298)).
Method in brief: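 Rat cortical membranes incubated 1 h with beta-adrenergic radioligand and test chemical; bound ligand measured by filtration and scintillation counting. Screen at 25 uM duplicate, then concentration series with 50 uM maximum; loss of signal versus DMSO.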

Chain of rat Adrenergic Receptor, Beta (Adrb), Non-selective Binding, Adrb1 (gene 24925) (P18090 whole entry, looked up): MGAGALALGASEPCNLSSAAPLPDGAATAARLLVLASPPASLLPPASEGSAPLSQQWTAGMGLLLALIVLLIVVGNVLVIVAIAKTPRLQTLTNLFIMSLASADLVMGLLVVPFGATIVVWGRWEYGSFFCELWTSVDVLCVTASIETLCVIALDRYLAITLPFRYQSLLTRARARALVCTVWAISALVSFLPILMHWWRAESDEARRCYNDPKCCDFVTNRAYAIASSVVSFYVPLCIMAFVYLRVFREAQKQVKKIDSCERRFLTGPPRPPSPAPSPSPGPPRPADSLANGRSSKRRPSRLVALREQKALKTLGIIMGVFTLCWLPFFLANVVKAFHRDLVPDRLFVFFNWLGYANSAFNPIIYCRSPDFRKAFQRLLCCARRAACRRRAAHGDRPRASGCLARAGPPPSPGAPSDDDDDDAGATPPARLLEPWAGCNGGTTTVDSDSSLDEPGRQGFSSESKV

Row | SMILES | outcome | AC50
16 | CC(=O)C(C)=CC1C(C)=CCCC1(C)C (stereo not drawn) | inactive | 
17 | Oc1ccc2c(c1)OC[C@@H](N1CCC(O)(c3ccc(F)cc3)CC1)[C@H]2O |  | 5.17 µM (active)
18 | CC(C)c1ccc(C(=O)N=C(N)N)cc1S(C)(=O)=O | inactive | 
19 | CNCc1cc(F)ccc1Oc1ccc(Cl)c(Cl)c1 |  | 12.2 µM (active)
20 | Cc1nc(-c2ccc3c(c2)CCN(CCC2CCC(NC(=O)/C=C/c4ccc(F)cc4)CC2)CC3)no1 (stereo not drawn) | inactive | 

These compounds were tested against rat Adrenergic Receptor, Alpha 2 (Adra2), Non-selective Binding, Adra2a (gene 25083) (UniProt P22909) (assay: NVS_GPCR_rAdra2_NonSelective: NovaScreen (NVS) G Protein-Coupled Receptor Assay for rat Adrenergic Receptor, Alpha 2 (Adra2), Non-selective Binding (AID 2283299)).
Method in brief: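 Filter-based scintillation counting of radioligand binding to rat cortical membrane receptors, measured 1.25 hours post-dosing; loss of signal versus DMSO indicates displacement. Initial single-concentration duplicate at 25 uM, then concentration series.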

Chain of rat Adrenergic Receptor, Alpha 2 (Adra2), Non-selective Binding, Adra2a (gene 25083) (P22909 whole entry, looked up): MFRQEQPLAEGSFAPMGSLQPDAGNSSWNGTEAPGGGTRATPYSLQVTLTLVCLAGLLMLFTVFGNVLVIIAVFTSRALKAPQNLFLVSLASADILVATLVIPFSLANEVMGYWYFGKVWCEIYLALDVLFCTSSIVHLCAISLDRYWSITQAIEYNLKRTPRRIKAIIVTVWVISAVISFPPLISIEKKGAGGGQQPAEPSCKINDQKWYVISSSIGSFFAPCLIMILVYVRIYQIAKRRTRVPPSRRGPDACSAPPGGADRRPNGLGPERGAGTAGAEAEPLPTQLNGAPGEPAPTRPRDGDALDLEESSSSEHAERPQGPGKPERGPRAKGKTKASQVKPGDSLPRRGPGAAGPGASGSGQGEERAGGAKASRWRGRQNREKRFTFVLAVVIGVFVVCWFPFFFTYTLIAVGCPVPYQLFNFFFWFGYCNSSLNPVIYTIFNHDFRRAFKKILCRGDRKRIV

Row | SMILES | AC50 | outcome
21 | CCCCC(CC)COC(=O)CC(C(=O)OCC(CC)CCCC)S(=O)(=O)O (stereo not drawn) | 32.9 µM (active) | 
22 | NC(=O)Cn1c(=O)cc(CCN2CCN(c3nccc4sccc34)CC2)c2ccc(F)cc21 | 0.167 µM (active) | 
23 | CCOC(=O)CCC(=O)OCC |  | inactive
